# According to PubChem BioAssay (NCATS):
# Records with an inconclusive call do not appear. The source made the active and inactive calls. Calls come from the whole dose curve.
# Assay: Cytotoxicity counterscreen for inhibitors of SARS-CoV-2 cell entry (AID 1645845); note: nearly all actives have a fitted effect of over 50% in size
# Conditions: cell viability (SARS-CoV-2 entry assay cells); series mostly up to 57.1 µM
# Outline: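 ATP-content luminescence (ATPLite 1step, 15 min RT) read after 48 h compound exposure of Expi293F cells stably expressing human ACE2; normalized to cells-only wells and media-only wells.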
row,Compound,Potency
1,CCO[C@@H]1OC(=O)C[C@@H]1NC(=O)[C@@H]1CCCN2C(=O)CC[C@H](NC(=O)c3nccc4ccccc34)C(=O)N12,inactive
2,C=CC(=O)N1CCC(CNc2ncnc(N)c2-c2ccc(Oc3ccccc3)cc2)CC1,inactive
3,O=c1sn(-c2cccc3ccccc23)c(=O)n1Cc1ccccc1,inactive

# Assay: Primary qHTS to identify inhibitors of SARS-CoV-2 cell entry (AID 1645846); note: nearly all actives have a fitted effect of over 45% in size; note: potency is the fitted concentration of half-maximal effect
# Conditions: SARS-CoV-2 pseudovirus cell entry assay, luminescence; activity change, negative = inhibition: at 57.1 µM (top of the series) unless noted
# Outline: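 Using luciferase-reporting pseudoviruses carrying Wuhan-Hu-1 spike, the screen tracks entry into stably ACE2-expressing cells over 48 hr. Activity is expressed relative to spike particles versus particles lacking any fusion protein.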
Compound,"activity change, negative = inhibition",Potency
Nc1nccn2c(C3CCC(C(=O)O)CC3)nc(-c3cc4cccc(Cl)c4[nH]3)c12 (stereo not drawn),-18%,–
O=C(Nc1cnn2ccc(N3CCC[C@@H]3c3cc(F)ccc3F)nc12)N1CC[C@H](O)C1,–,inactive
CN1CCN(C(=O)[C@H]2[C@@H](C(=O)O)[C@H]3CC[C@@H]2O3)CC1,-6.02% [at 11.3 µM],–
O=C(Nc1ccc2c(c1)CCN(Cc1ncn[nH]1)C2)c1ccccc1-c1ccc(C(F)(F)F)cc1,-32.8%,–
COc1c(C)cc(NC(=O)c2nn(Cc3ccc(F)cc3)c3c2CN(C(=O)c2ccc[nH]2)C[C@]3(C)C(N)=O)cc1C,–,inactive
COc1cc2nccc(Oc3ccc(NC(=O)c4cn(C(C)C)c(=O)n(-c5ccc(F)cc5)c4=O)cc3F)c2cc1OC,–,inactive
CC1Cc2ccccc2N1C(=O)Cc1nc(N2CCOCC2)cc(=O)[nH]1 (stereo not drawn),-26.2%,–
CCN1CCN(Cc2ccc(NC(=O)c3ccc(C)c(NC(=O)c4cncc(-c5cccs5)c4)c3)cc2C(F)(F)F)CC1,–,3.16 µM (active)
C=CCN(/C=C1\C(=O)O[C@@H](COC)[C@]2(C)C1=C(O)C(=O)C1=C2[C@@H](OC(C)=O)C[C@]2(C)C(=O)CC[C@H]12)CC=C,–,inactive
CCc1cc(/C(C)=N/OCc2ccc(C3CCCCC3)c(C(F)(F)F)c2)ccc1CN1CC(C(=O)O)C1,–,inactive
N#Cc1ccc(C2CCCc3cncn32)cc1 (stereo not drawn),-13.4% [at 27.1 µM],–
CCn1c(=O)c2c(nc(/C=C/c3ccc(OC)c(OC)c3)n2C)n(CC)c1=O,–,inactive
COc1ccc(-c2oc3c(CC=C(C)C)c(OC4O[C@H](CO)[C@@H](O)[C@H](O)[C@H]4O)cc(O)c3c(=O)c2OC2O[C@@H](C)[C@H](O)[C@@H](O)[C@H]2O)cc1 (stereo partly drawn),-18.5%,–
CC1(C(=O)O)CCC2(C)CCC3(C)C(=CC(=O)C4C5(C)CCC(OC6OC(C(=O)O)C(O)C(O)C6OC6OC(C(=O)O)C(O)C(O)C6O)C(C)(C)C5CCC43C)C2C1 (stereo not drawn),–,inactive
O=C(c1ccc(/C=C/c2n[nH]c3ccccc23)cc1)N1CCNCC1,–,inactive
CCOC(=N)c1nc2ccc3ncnc(Nc4cc(F)c(F)cc4Cl)c3c2s1,-20.9%,–
CCn1c(=O)c(-c2ccc(Cl)cc2Cl)cc2cnc(Nc3ccc(N4CCNCC4)c(F)c3)nc21,–,inactive
C[C@@H]1CC(=O)Nc2cccc(-c3cnn(C(C)(C)C)c3)c2N1,-17.2%,–
O=C(O)CNC(=O)c1nc(Cl)c2ccccc2c1O,-5.6%,–
Cn1cc(-c2nc(N[C@@H]3CCCC[C@@H]3N)c(F)c3c2C(=O)NC3)cn1,4.2% [at 5.25 µM],–

Compound,"activity change, negative = inhibition",Potency
CC(=O)N1CCN(c2ccc(NC(=O)Cc3cnc(-c4ccnc(F)c4)c(C)c3)nc2)CC1,0.388%,–
O=C(CCCc1ccc2cccnc2n1)NCc1cc(-c2ccc(F)c(C(F)(F)F)c2)no1,-12.5%,–
O=C(O)CCCCN(CCc1ccccc1OCc1ccc(CCc2ccccc2)cc1)Cc1ccc(C(=O)O)cc1,–,inactive
O=C(NCCCNc1nc(Nc2cccc(CN3CCOCC3)c2)ncc1C1CC1)C1CCC1,–,inactive
COc1cc2c(NC3CCN(C4CCCCC4)CC3)nc(N3CCCN(C(C)C)CC3)nc2cc1OCCCN1CCCCC1,–,11.2 µM (active)
O=C(O)CNC(=O)c1ncc(-c2cccc(Cl)c2)cc1O,–,inactive
CC1(N)CCN(c2cnc(-c3cccc(Cl)c3Cl)c(N)n2)CC1,-2.57% [at 27.1 µM],–
C[C@H]1CN(C2COC2)CCN1c1ccc(Nc2cc(-c3ccnc(N4CCn5c(cc6c5CC(C)(C)C6)C4=O)c3CO)cn(C)c2=O)nc1,-10.4%,–
O=c1ccn([C@@H]2O[C@H](CO)[C@@H](O)[C@H]2O)c(=O)[nH]1,-16.1%,–
COc1cc(C)[nH]c(=O)c1CN1CCc2c(Cl)cc([C@H](OC)C3COC3)c(Cl)c2C1=O,–,inactive
Cc1c[nH]c(/C=C2\C(=O)Nc3ccccc32)c1CCC(=O)O,-20.8%,–
O=C1S/C(=C\c2ccc(OCc3cccc(B(O)O)c3)cc2)C(=O)N1Cc1ccc(F)cc1,-28.4%,–
COc1ccccc1C(=O)Nc1cc2c(cc1N1CCCC1)n(C)c(=O)n2C,-27%,–
CS(=O)(=O)c1ccc(-c2nnc(/C=C/c3nnc(-c4ccc(C#N)cc4)o3)n2-c2ccccc2Cl)nc1,-12.6%,–
CC(C)n1cc(-c2ccc3c(c2)N(C)CC3)c2c(NS(=O)(=O)c3ccn(C)n3)ccnc21,-1.94%,–
CN1CCN(C(=O)c2ccc(-c3ccc4c(C=O)c(O)ccc4c3)s2)CC1,–,inactive
Cc1c(F)cccc1NC(=O)Nc1ccc(Cl)c(S(=O)(=O)[C@H]2CCCNC2)c1O,–,inactive
CCO[C@@H]1OC(=O)C[C@@H]1NC(=O)[C@@H]1CCCN2C(=O)CC[C@H](NC(=O)c3nccc4ccccc34)C(=O)N12,-4.46%,–
C=CC(=O)N1CCC(CNc2ncnc(N)c2-c2ccc(Oc3ccccc3)cc2)CC1,-20.9%,–
O=c1sn(-c2cccc3ccccc23)c(=O)n1Cc1ccccc1,–,inactive
